MEKK2mut PB1 HTS = MEK5 binding signal on mutant MEKK2 PB1, primary screen, biochemical, multiplex bead flow cytometry, Alexa488-MEK5; Alexa488-MEK5 binding to MEKK2 mutant; percent response, % at 10 µM; actives 0.35% (n = 290,000); in the data active = percent response above about 24%, passing the limit was not always enough
GRK2 aptamer HTS = compounds blocking aptamer binding on GRK2 – biochemical, human GRK2, bead flow cytometry, HTS, primary screen; Beta-adrenergic receptor kinase 1 (Homo sapiens), P25098; FAM-aptamer displacement from GRK2; inhibition of aptamer binding, % at 10 µM; actives 0.59% (n = 330,000);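 active = inhibition of aptamer binding above 40%, roughly 3 SD of noise, on plates passing a quality check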;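 note: median bead fluorescence of bound FAM aptamer so fluorescent compounds give negative values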
MEKK3 PB1 HTS = modulators of MEKK3-MEK5 PB1 binding, primary screen, biochemical, wildtype MEKK3, multiplex bead flow cytometry, Alexa488-MEK5 | Mitogen-activated protein kinase kinase kinase 3 (Homo sapiens), Q99759 | bead-based flow cytometry, Alexa488-MEK5 binding to MEKK3; actives lie on both sides; 0 = blocked by unlabeled MEK5, 100 = vehicle | binding response (% of control), % at 10 µM | actives 1.4% (n = 290,000) | AID 1529, 2009;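 active = binding response more than 3 SD above or below the average of its plate-row segment, actives on both sides; inconclusive = wells at one plate position flagged as instrument error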;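 note: Alexa488 bead fluorescence after subtracting the streptavidin-only scavenger bead signal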
Target sequence (Q99759 whole entry, looked up): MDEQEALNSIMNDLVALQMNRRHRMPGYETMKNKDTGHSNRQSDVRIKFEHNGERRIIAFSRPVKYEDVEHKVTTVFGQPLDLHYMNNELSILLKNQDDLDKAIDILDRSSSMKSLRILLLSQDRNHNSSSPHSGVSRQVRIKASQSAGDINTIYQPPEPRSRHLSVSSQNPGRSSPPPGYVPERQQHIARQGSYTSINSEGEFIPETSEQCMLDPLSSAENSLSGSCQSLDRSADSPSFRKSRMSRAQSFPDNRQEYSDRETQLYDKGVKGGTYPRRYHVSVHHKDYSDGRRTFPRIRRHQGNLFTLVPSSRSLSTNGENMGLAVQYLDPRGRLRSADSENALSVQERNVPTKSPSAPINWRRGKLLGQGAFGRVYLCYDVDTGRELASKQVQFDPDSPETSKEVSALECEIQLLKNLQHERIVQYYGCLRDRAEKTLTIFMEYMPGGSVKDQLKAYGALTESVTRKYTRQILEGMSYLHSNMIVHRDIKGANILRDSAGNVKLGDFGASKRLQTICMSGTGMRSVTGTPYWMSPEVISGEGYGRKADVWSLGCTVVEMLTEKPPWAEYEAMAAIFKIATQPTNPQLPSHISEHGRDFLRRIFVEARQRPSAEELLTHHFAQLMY
MEKK2wt PB1 HTS = modulators of MEK5 binding to wildtype MEKK2, primary screen, biochemical, multiplex bead flow cytometry, Alexa488-MEK5. Mitogen-activated protein kinase kinase kinase 2 (Homo sapiens), Q9Y2U5. Alexa488-MEK5 binding to MEKK2 WT; actives lie on both sides. binding response (% of control), % at 10 µM. actives 1.1% (n = 290,000); in the data active = binding response below about 67% or above about 130%; inconclusive = no clear call, values can overlap the other calls; inactive = in between
GRK2 inh confirm = GRK2 aptamer-displacing inhibitors, retest, confirmation, biochemical, cherry pick 1, bead flow cytometry | actives 4% (n = 2,000) | aptamer displacement, % at 10 µM | shares compounds with GRK2 aptamer HTS | bead-bound GRK2, FAM-aptamer displacement | AID 504451, 2011;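 active = aptamer displacement above 40%, near three times the noise of non-fluorescent compounds, on plates passing quality checks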;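 note: negative values mostly reflect intrinsic compound fluorescence rather than true enhancement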
Aptamer quench 1 = counter-screen for GRK2 aptamer inhibitors: fluorescent aptamer quenchers; fluorescence change (kMESF span), kMESF (no concentration beside the values); Fluorescent RNA aptamer beads, quenching, flow cytometry; stronger effect = higher value; AID 504521; 110 tested, under 10 active; shares compounds with GRK2 aptamer HTS;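 active = compounds whose bead fluorescence drops by more than 37 kMESF across the dose range, marking them as dye quenchers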
Aptamer quench SP = counter-screen for GRK2 aptamer inhibitors: fluorescent aptamer quenchers; shares compounds with GRK2 aptamer HTS; Carboxyfluorescein RNA aptamer on beads, flow cytometry quenching; stronger effect = lower value; fluorescence response (% of DMSO), % at 10 µM; 2,000 tested, under 10 active; AID 504580;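 active = compounds that quench the bead-bound fluorescent RNA probe, cutting fluorescence to under half of the solvent control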;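 note: counterscreen run without GRK2 so only probe quenching by compound is measured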
GRK2 CP2 = GRK2 aptamer-displacing inhibitors, hit retest, confirmation, biochemical, cherry pick 2, bead flow cytometry; shares compounds with GRK2 aptamer HTS; bead-bound GRK2, FAM-aptamer displacement; inhibition of aptamer binding, % at 10 µM; 360 tested, under 10 active;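 active = inhibition of aptamer binding above 40%, about triple the noise seen with nonglowing compounds, on plates passing quality control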;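 note: negative values mostly come from compounds that fluoresce themselves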
FAM quench CP2 = counter-screen for GRK2 binding hits: quenchers of fluorescent RNA aptamer. shares compounds with GRK2 aptamer HTS. carboxyfluorescein RNA aptamer beads, flow cytometry quenching; stronger effect = lower value. fluorescence response vs DMSO, % at 10 µM. 360 tested, under 10 active;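 active = response vs DMSO under 50%, meaning signal dropped by over half, treated as fluorescence quencher; inconclusive = no clear call, values can overlap the other calls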;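 note: labelled aptamer on streptavidin beads without GRK2 as a quench counter-screen; 100% = bead fluorescence of DMSO wells and lower means quenching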
* hit, by the source's call; ? = inconclusive; . = no result given. A selection: hits, their analogues and other compounds. The true share with any hit is near 2.5%.

SMILES	MEKK2mut PB1 HTS	GRK2 aptamer HTS	MEKK3 PB1 HTS	MEKK2wt PB1 HTS	GRK2 inh confirm	Aptamer quench SP	others
CCC(CC)=NNc1ccc([N+](=O)[O-])cc1[N+](=O)[O-]	-2.0	61.0*	99.0	91.0	2.0	93.8
O=C(NC(=S)NCc1cccnc1)c1ccccc1	-1.0	100.0*	105.0	109.0	.	.	GRK2 CP2=-35.2;FAM quench CP2=101.0
CCCCNC(=O)CNC(=O)c1nn(-c2ccc(OC)cc2OC)c(=O)c2ccccc12	2.0	8.0	100.0	108.0	0.3	94.3
O=C1[C@@H]2Cc3c([nH]c4ccccc34)C(c3cccc(Br)c3)N2C(=O)CN1C1CCN(Cc2ccccc2)CC1 (stereo not given in full)	15.0	0.0	110.0	124.0	-4.5	99.7
CCOC(=O)c1c(NC(=O)CCN2CCOCC2)sc2c1CC(C)(C)OC2	8.0	0.0	113.0	114.0	.	.
COc1ccc(N2Cc3cccc(C(=O)O)c3C2=O)cc1	1.0	61.0*	102.0	102.0	32.4	96.9
O=C(c1ccc2c(=O)n3c(nc2c1)CCC3)N1CCN(S(=O)(=O)c2cccc(F)c2)CC1	.	0.0	.	.	.	.
CSCCC(NC(=O)c1ccco1)C(=O)NCC(c1ccccc1)N(C)C (stereo not given)	.	10.0	.	.	.	.
CCN(CC)CCCN=C1N[C@@H](c2cccc(F)c2)C(C(=O)OC)=C(C)N1Cc1ccccc1	.	51.0*	.	.	.	.	GRK2 CP2=0.7;FAM quench CP2=100.0
CCCCN(C)C(=O)CNC(=O)c1nn(-c2ccc(OC)cc2OC)c(=O)c2ccccc12	4.0	0.0	107.0	105.0	-3.4	101.4
NNC(=O)Cn1nc(Cc2ccccc2)n(N)c1=O	.	4.0	.	.	.	.
COc1ccc(C(=S)Nc2ccc(C)cc2)cc1	.	100.0*	.	.	-2.0	98.3
Cn1ccnc1C1CCCCN1Cc1nc(Cc2cccc(C(F)(F)F)c2)no1 (stereo not given)	11.0	0.0	104.0	101.0	-0.5	101.0
CCOC(=O)C1=C(C)C(c2cccc(Oc3ccccc3)c2)NC(=S)N1 (stereo not given)	0.0	.	99.0	97.0	.	.
CCCCn1c(N)c(N(CC(C)C)C(=O)CCNC(=O)c2ccc(Cl)cc2)c(=O)[nH]c1=O	.	0.0	.	.	.	.
Cn1c(=O)c2sccc2n2c(CCCC(=O)N3CCCCC3)nnc12	5.0	2.0	101.0	102.0	.	.
Cn1c(N)c(C(=O)COC(=O)CCCN2C(=O)c3ccccc3C2=O)c(=O)n(C)c1=O	-3.0	93.0*	93.0	95.0	0.9	99.1
CCCOc1ccc(OC(=O)Cc2ccc(OC)c(S(=O)(=O)N3CCOCC3)c2)cc1	.	100.0*	.	.	-7.5	99.6
CCOc1ccc(C(=O)NNC(=O)CN2C(=O)NC3(CCCC3)C2=O)cc1	.	0.0	.	.	.	.
Cc1cccc(C)c1OCc1cc(C(=O)N2CCN(Cc3nccn3C)CC2)no1	2.0	0.0	99.0	106.0	.	.
CCOc1ccc(/C=N/NC(=O)C(O)c2ccccc2)c(O)c1 (stereo not given)	1.0	2.0	100.0	100.0	.	.
COc1cccc(NC(=O)Nc2cccc(C)n2)c1	2.0	58.0*	104.0	104.0	-1.0	93.2
COC(=O)c1cc(-c2cccs2)nn1-c1ccccc1	-7.0	0.0	99.0	87.0	.	.
Cc1cc2nc(N3C(=O)CNC3=S)sc2cc1C	-2.0	75.0*	97.0	97.0	-1.3	97.0
Cc1ccc(-c2cc(C(=O)NCc3cccs3)no2)cc1	5.0	1.0	104.0	105.0	.	.
SMILES	MEKK2mut PB1 HTS	GRK2 aptamer HTS	MEKK3 PB1 HTS	MEKK2wt PB1 HTS	GRK2 inh confirm	Aptamer quench SP	others
N#Cc1cc(-c2ccccc2)nc(N2CCNCC2)n1	-7.0	0.0	95.0	126.0	.	.
Cc1cc(C)c2c(c1)C1(OCCO1)C(=O)N2	3.0	18.0	98.0	102.0	1.1	103.4
Cc1cc(F)ccc1NC(=O)c1cc(S(=O)(=O)N2CCc3ccccc32)cn1C	-2.0	73.0*	102.0	98.0	-4.1	102.2
COc1cc(C(C)=O)ccc1OCC(=O)Nc1ccccc1N1CCCC1	3.0	87.0*	103.0	101.0	.	.	GRK2 CP2=-23.2;FAM quench CP2=101.0
Cc1nc2c(Br)c(C)nn2c2c1CCC2	0.0	2.0	105.0	104.0	.	.
O=c1sc2ccccc2n1Cc1ccccc1	-6.0	85.0*	97.0	99.0	-0.8	94.9
CCCC1(C)NC(=O)c2ccccc2O1 (stereo not given)	-6.0	0.0	98.0	95.0	.	.
COc1ccc(N2C(=O)CC(C)(C)CC2=O)cc1OC	8.0	5.0	104.0	102.0	.	.
Cn1c(=O)n(CC(N)=O)c2ccccc21	2.0	4.0	96.0	100.0	.	.
c1ccc(-c2nnc(-c3ccco3)o2)cc1	4.0	1.0	107.0	105.0	.	.
C=C(C)CCOC(=O)C(CC(=O)O)NCc1ccco1 (stereo not given)	8.0	43.0*	102.0	103.0	9.4	149.3
COc1cc(C(=O)Nc2c(C(=O)O)[nH]c3ccc(C)cc23)cc(OC)c1OC	-3.0	88.0*	99.0	99.0	2.9	98.1
FC(F)(F)c1cccc(Cc2noc(CN3C[C@@H]4CCC[C@H]3C4)n2)c1	-2.0	0.0	98.0	99.0	.	.
CC(=O)Nc1ccnn1C1CCN(C(=O)c2cccc(C)c2C)CC1	3.0	3.0	102.0	102.0	.	.
Cc1ccc(-c2nc(CN(C)Cc3cccc4cnccc34)c(C)o2)s1	8.0	4.0	102.0	106.0	.	.
Cn1c(=O)c2c(ncn2CC(=O)N2CCOCC2)n(C)c1=O	0.0	0.0	100.0	102.0	.	.
COc1ccccc1Cn1c(/C=C/c2ccccc2)nc2ccccc21	-2.0	0.0	82.0	89.0	.	.
CC(OCC(O)CN1CCCCC1CCO)c1ccc(Cl)cc1 (stereo not given)	-2.0	75.0*	101.0	100.0	-6.9	93.3
Cn1c(N2CCN(C(c3ccccc3)c3ccccc3)CC2)nc2ccccc21	-1.0	98.0*	102.0	102.0	-2.3	150.6

High-throughput results: PubChem, NMMLSC
